In PubChem BioAssay (NCI):
About 79,000 compounds went through this panel and 15% of them were active in at least one assay; those are over-represented in the sample as a whole. Rule as the data show it: active = growth inhibition above about 70%; inactive = the rest.

Tests used:
[1] = NCI Yeast Anticancer Drug Screen. Data for the rad50 strain (AID 155);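 also: 0% = growth of vehicle-only cultures of the same strain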; details: S. cerevisiae rad50 strain growth inhibition; at 50.0 µM; stronger effect = higher value
How it was run: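 Vehicle-treated cultures provide the reference for the growth inhibition reported for compound-exposed, repair-deficient yeast.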

[2] = NCI Yeast Anticancer Drug Screen. Data for the mec2-1 strain (AID 157); details: S. cerevisiae mec2-1 strain, at 50.0 µM, stronger effect = higher value
How it was run: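 Test agents were screened against the mec2-1 yeast strain, with defined DNA repair or cell cycle alteration. Growth was scored as inhibition against vehicle-only controls.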

[3] = NCI Yeast Anticancer Drug Screen. Data for the sgs1 mgt1 strain (AID 161);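 also: 0% = growth of cultures given vehicle only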; details: S. cerevisiae sgs1 mgt1 strain, at 50.0 µM, stronger effect = higher value
How it was run: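 Test agents were incubated with a DNA-repair-mutant yeast strain. Growth was then read and compared against vehicle-treated controls.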

[4] = NCI Yeast Anticancer Drug Screen. Data for the cln2 rad14 strain (AID 165);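 also: 0% = growth equal to vehicle treated cultures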; details: S. cerevisiae cln2 rad14 strain, at 50.0 µM, stronger effect = higher value
How it was run: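 Growth of compound-exposed yeast (cln2 rad14 genotype) measured and expressed as inhibition relative to vehicle.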

[5] = NCI Yeast Anticancer Drug Screen. Data for the bub3 strain (AID 167); details: S. cerevisiae bub3 mutant strain, at 50.0 µM, stronger effect = higher value
How it was run: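 Mutant yeast screening strain plus compound; vehicle-treated cultures serve as the 0% inhibition reference.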

[6] = NCI Yeast Anticancer Drug Screen. Data for the mlh1 rad18 strain (AID 175); details: S. cerevisiae mlh1 rad18 strain growth inhibition; at 50.0 µM; stronger effect = higher value
How it was run: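 In this whole-cell yeast screen, a strain with altered DNA damage repair is challenged with compound, and its growth is measured against matched vehicle-treated controls.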

Measured: growth inhibition

COC(=O)c1c(C(=O)c2ccccc2)nnn1-c1cccc(C(F)(F)F)c1
inactive: [1] -14.1% | [2] -32.7% | [3] -19% | [4] -3.85% | [5] -28.7% | [6] 0.35%

CCC(=O)OCCCc1ccccc1
inactive: [1] 22.1% | [2] 8.25% | [3] 15.8% | [4] 9.25% | [5] 12.3% | [6] 10.8%

Cc1ccc(C)c(NC(=O)C(=O)C(C(=O)c2ccc3ccccc3c2)C2OC(=O)c3ccccc32)c1 (centres undefined)
inactive: [1] 23.9% | [2] 15.8% | [3] 35.9% | [4] 23.5% | [5] 4.15% | [6] 13.7%

O=C1OC(=O)C2C1N=NC2(c1ccccc1)c1ccccc1 (centres undefined)
inactive: [1] 47.3% | [2] 26% | [3] 22.1% | [4] -19.3% | [5] -1.15% | [6] 39.8%

OC12CCCCCC1(N1CCOCC1)c1ccccc12 (centres undefined)
inactive: [1] -8.2% | [2] -11.7% | [3] -29.7% | [4] -21.1% | [5] -37.2% | [6] -24.3%

O=C(CCBr)OCCC1CCCCC1
inactive: [1] -1.95% | [2] -2.45% | [3] -0.8% | [4] -16.1% | [5] -7.05% | [6] 5.6%

CC(C)=NNC(=O)c1ccc([N+](=O)[O-])cc1
inactive: [1] 9.35% | [2] 0.95% | [3] 2.1% | [4] 5.1% | [5] 3.65% | [6] 10.4%

O=C(NNC(=O)c1cccc2ccccc12)c1ccccc1F
inactive: [1] -16.6% | [2] -12.6% | [3] -13.9% | [4] 1.35% | [5] -11.6% | [6] -15.9%

CN1C(=O)CC(NC(=O)CNC(=O)c2ccccc2)C1=O (centres undefined)
inactive: [1] 19.5% | [2] 16% | [3] 23.1% | [4] 21.1% | [5] 2.7% | [6] 29.4%

CC(C)(C)[Si](C)(C)OC1CCOC1(O)c1ccccn1 (centres undefined)
inactive: [1] 5.75% | [2] 0.65% | [3] 29.6% | [4] 37.1% | [5] 35.8% | [6] -8.2%

O=C(C[n+]1cc(Br)cc(Br)c1)c1ccc(Cl)cc1
inactive: [1] -9.6% | [2] -15.8% | [3] -13% | [4] -13.8% | [5] -30.1% | [6] -7.9%

CC1(C)C2=CCCC(=O)[C@@]2(C)CC[C@@H]1O
inactive: [1] -4.15% | [2] 4.65% | [3] -4.9% | [4] -26.1% | [5] 1.55% | [6] 3.35%

CC/C=C\CCOC(=O)C1OC1c1ccccc1 (centres undefined)
inactive: [1] 8.15% | [2] 17.3% | [3] -8.75% | [4] 10.9% | [5] 0% | [6] 1.5%

O=C(Nc1nc(=S)[nH][nH]1)C(=O)C(c1cnc2ccc([N+](=O)[O-])cc2n1)[N+](=O)[O-] (centres undefined)
inactive: [1] -4.5% | [2] -26% | [3] -14.3% | [4] 7.9% | [5] -0.6% | [6] 3.2%

COc1cc(Cn2c(=S)ss/c2=N\C(=S)N(C)C)cc(OC)c1OC
inactive: [1] 1.7% | [2] 4.45% | [3] -0.4% | [4] 6.45% | [5] -2.25% | [6] -12%

CCO[Si](CCCN)(OCC)OCC
inactive: [1] -37.5% | [2] -58.2% | [3] -36.2% | [4] 0.95% | [5] -22.1% | [6] -33.8%

CCCCOc1ccc(N)cn1
inactive: [1] -5.05% | [2] -4.85% | [3] 6.15% | [4] -16.4% | [5] 32.7% | [6] -5.45%

CCCCCCCCCCCCCCCCCCOCCCCCC
inactive: [1] -8.65% | [2] -30.1% | [3] -19.8% | [4] 4.2% | [5] -10.3% | [6] -7.55%

CC(=O)OCCCC(=O)Nc1cc([N+](=O)[O-])ccc1OCc1ccccc1
inactive: [1] 12.4% | [2] -3.35% | [3] 3.45% | [4] -6.35% | [5] 5.7% | [6] 8.45%

C=CCCCCCCCCCCCCCC
inactive: [1] -0.85% | [2] -2.3% | [3] -4% | [4] 10% | [5] -7.5% | [6] 26.9%

CCCCCCC(=O)CC1(C(=O)OC)NC(=S)NC(=O)C1C#N (centres undefined)
inactive: [1] 18.1% | [2] 6.85% | [3] -1.55% | [4] -0.75% | [5] -9.55% | [6] 15.8%

O=C(C[n+]1ccncc1)c1cccc([N+](=O)[O-])c1
inactive: [1] 0.5% | [2] -1.95% | [3] 9.15% | [4] 8.35% | [5] 7.65% | [6] 27.4%

COC1=CC(=O)C(C2OC(=O)C(Cl)=C2Cl)=CC1=O (centres undefined)
inactive: [1] 8.1% | [2] 7.3% | [3] -2.45% | [4] -11.4% | [5] 16.6% | [6] 13.2%

CCOC1OC(C2COC(=O)O2)C(O)C1O (centres undefined)
inactive: [1] 15.8% | [2] 10.6% | [3] -3.85% | [4] -71.2% | [5] 7.4% | [6] -3%

COc1ccc(C2=C/C(=C/c3ccc(N(CCC#N)CCC#N)cc3)C(=O)O2)cc1
inactive: [1] -75.2% | [2] -6.2% | [3] -16.4% | [4] -18.2% | [5] -3.05% | [6] -22.8%

COc1ccc2nc(-c3ccccc3)cc(OCC(=O)O)c2c1
inactive: [1] -30.2% | [2] 21.2% | [3] -7.5% | [4] -13.1% | [5] 10.1% | [6] -15.8%

COc1c(OC(C)=O)c(OC(C)=O)cc2c1-c1ccc(OC)c(=O)cc1C(NC(C)=O)CC2 (centres undefined)
inactive: [1] 1.65% | [2] -1.35% | [3] 15.8% | [4] 1.35% | [5] -33.3% | [6] 8.35%

Nc1[nH]c(=S)[nH]c(=O)c1N=Cc1ccc2c(c1)OCO2
inactive: [1] 13.2% | [2] 10% | [3] 61.4% | [4] 12.7% | [5] 16.2% | [6] 9.7%

O=C(Oc1ccc([N+](=O)[O-])cc1)C(CSC(c1ccccc1)(c1ccccc1)c1ccccc1)N1C(=O)c2ccccc2C1=O (centres undefined)
inactive: [1] 61.8% | [2] 46.7% | [3] 44.5% | [4] 58.7% | [5] 31.9% | [6] 52.8%

Cc1cc(C)c(C(=O)/C(O)=C/c2ccccc2)c(C)c1
inactive: [1] -13.7% | [2] -7.7% | [3] 1.2% | [4] 9.95% | [5] -45.5% | [6] -14.2%

CCOC(=O)/C(N=Nc1ccc(O)cc1)=C(\C)O
inactive: [1] -6.4% | [2] 28.4% | [3] 17.7% | [4] 24.9% | [5] -1.2% | [6] -0.65%

CCOC(=O)NN(C(=O)OCC)c1c(C)[nH]c2ccccc12
inactive: [1] 20.3% | [2] 10.6% | [3] 19.4% | [4] -10.6% | [5] 4.65% | [6] 24.5%

Cc1cccc2c1-c1c(C)cccc1C(Cl)S(=O)(=O)C2 (centres undefined)
inactive: [1] 1.25% | [2] -4.6% | [3] -9.05% | [4] 4.55% | [5] 6.85% | [6] -1.65%

Cc1nc(C(N)=S)sc1C(=O)CC(=O)C(=O)Nc1ccc(Br)cc1
inactive: [1] 2.5% | [2] -38.5% | [3] -24.4% | [4] 1.35% | [5] -25.8% | [6] -14.8%

CCC(Cc1ccccc1)OC(=O)c1ccccc1C(=O)O (centres undefined)
inactive: [1] -16.2% | [2] -10.8% | [3] 8% | [4] -43.3% | [5] -6.85% | [6] 1.9%

O=C(Cc1ccccc1)N(C(=O)c1ccccc1)c1ccccc1
inactive: [1] 8.9% | [2] 14.5% | [3] 10.8% | [4] 9.1% | [5] 24.1% | [6] 15.7%

CC(C)(C)/C=N/Nc1ccc([N+](=O)[O-])cc1[N+](=O)[O-]
inactive: [1] 26.4% | [2] 15.1% | [3] -0.05% | [4] -40.2% | [5] 11.7% | [6] -13.3%

CC(=O)OCC(NC(=O)C(N)CC(=O)O)C(=O)NCC(=O)Oc1ccc([N+](=O)[O-])cc1 (centres undefined)
inactive: [1] 13.9% | [2] 15.7% | [3] 11.8% | [4] 12% | [5] 1.9% | [6] 5.75%

O=C1c2ccccc2C(=O)N1/N=C1/SC(=Nc2ccccc2)C(=Nc2ccccc2)N1c1ccccc1
inactive: [1] 6.3% | [2] 0% | [3] 15% | [4] 26.4% | [5] 14.8% | [6] 20.1%
